# TRHR PAM: allosteric enhancers of human TRH receptor. P34981. TRHR cells, fluo-8 calcium fluorescence, EC20 TRH enhancement. enhancement, % at 2 µM. 360,000 compounds, 0.66% hits; in the data active = enhancement above about 30%; note: 0% is about no effect
# Target sequence (P34981 whole entry, looked up): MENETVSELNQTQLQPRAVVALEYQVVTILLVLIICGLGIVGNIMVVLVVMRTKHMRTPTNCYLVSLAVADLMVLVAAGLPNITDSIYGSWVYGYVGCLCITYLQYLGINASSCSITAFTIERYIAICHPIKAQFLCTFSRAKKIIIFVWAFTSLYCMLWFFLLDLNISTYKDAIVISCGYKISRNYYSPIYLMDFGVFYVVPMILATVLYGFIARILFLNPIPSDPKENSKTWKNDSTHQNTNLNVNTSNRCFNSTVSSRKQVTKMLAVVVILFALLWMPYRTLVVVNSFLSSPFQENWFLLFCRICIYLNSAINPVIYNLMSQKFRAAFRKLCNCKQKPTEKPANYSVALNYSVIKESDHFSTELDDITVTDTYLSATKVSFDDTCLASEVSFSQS
#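 TRHR-expressing cells loaded with fluo-8 calcium dye were read kinetically (ex 480/em 530) during compound addition, then stimulated with an EC20 of TRH (10 nM final). Enhancement of the Gq-mediated intracellular calcium response was scored.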
# D1 agonist: human D1 receptor agonism | 360,000 compounds, 1% hits | P21728 | HEK293 T-REx D1 cells, calcium flux, agonist mode | AID 504660 | activation, % at 2 µM; note: 0% is about no effect
#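 Agonism was scored from calcium flux recorded over 180 s (1 read/s) after pintool compound addition, following a 10-cycle baseline. Cells were inducible force-coupled HEK293 TREx D1, plated overnight at 30 C and loaded with no-wash calcium dye.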
# D1 antag: human D1 dopamine receptor antagonism; P21728; HEK293 TREx D1 cells, calcium flux, dopamine EC80; hits give low values; activity change, negative = inhibition, % at 10 µM; 360,000 compounds, 3.2% hits; in the data active = activity change below about -30%; note: % is set by controls: 0 for no effect and ±100 for the full control effect
#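 HEK293 T-REx cells expressing inducible, force-coupled D1 receptor; no-wash Ca dye, 30–90 min RT. Cmpd → 180 s read at 1 Hz → EC80 DA → 180 s read.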
# TRHR ag: agonists of human TRH receptor. activation, % at 2 µM. TRHR cells, calcium flux fluo-8, FDSS agonist mode. P34981. 360,000 compounds, 0.18% hits; note: 0% is about no effect
#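 Read-out: compound-evoked intracellular calcium rise in TRHR cells, fluo-8 dye, kinetic FDSS fluorescence at 1 s/cycle following a 10-cycle baseline. Cells cultured overnight before dye loading (30 min–1.5 h, RT).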
# D1 PAM: human D1 dopamine receptor positive modulation; potentiation, % at 10 µM; 360,000 compounds, 0.036% hits; AID 504651; HEK293 TREx D1 cells, calcium flux, dopamine EC20 potentiation; in the data active = potentiation above about 30%; note: 0% is about no effect
# * marks the source's active call; other numbers are inactive results; . = not tested or not shown; ! = not active in a repeat. Most compounds without a hit are left out; they make up all but 4.6% or so of the library. Cut-off read from the data, not from the text of the source, unless noted: active = activation above about 30%; inactive = the rest.
SMILES,TRHR PAM,D1 agonist,D1 antag,TRHR ag,D1 PAM
O=[S+]([O-])(c1c(F)cccc1F)N1CCN([S+](=O)([O-])c2cccc3nonc23)CC1,-4.0,1.5,2.9,1.3,-0.6
CCOc1ccc(N2CC(NC(=O)C3CCCCC3)CC2=O)cc1 (stereo unspecified),-0.4,-1.1,.,-0.2,-1.1
CC(C)C(=O)NCCSc1c[nH]c2ccccc12,10.9,-0.1,-86.6*,-0.1,-10.2
CSc1nc(NC(C)(C)C)nc(Oc2ccc(=O)n(C)n2)n1,3.8,2.0,-34.2*,1.0,-6.6
NC(=O)C[n+]1cccc2ccccc21,-6.5,44.9*,-3.6,12.1,-4.5
Cc1ccc(C)c(N2CCN(C(=O)CSCc3ccccc3Cl)CC2)c1,-1.3,4.1,-2.2,0.5,-0.8
CC(O)C(O)C(O)C(O)C1NCCS1 (stereo unspecified),-1.2,0.3,-65.9*,-0.4,1.2
Cc1ccc(NC2=C(Cl)C(=O)c3ccccc3C2=O)cc1,-10.7,10.5,-58.0*,-0.4,-7.8
CCCCCc1cc(=O)oc2c(C(CCN(CC)CC)c3ccc(OC)cc3)c(OC)cc(OC)c12 (stereo unspecified),3.8,40.5*,-39.4*,1.7,-12.8
COc1ccc(NC(=O)CN(c2ccc([N+](=O)[O-])cc2)S(=O)(=O)c2ccccc2)cc1,1.4,32.7*,3.1,-1.0,-11.3
CC(C)C(=O)N1CCN(c2ccc(NC(=O)c3ccc([N+](=O)[O-])o3)cc2Cl)CC1,-4.7,13.2,-41.2*,-1.7,-3.9
Cc1nc2ccccc2n1CCOc1ccc([N+](=O)[O-])cc1,-3.1,2.4,-39.6*,0.6,-9.6
COc1cc(C2CC(=O)Nc3ccc4ccccc4c32)ccc1OC(=O)C(C)C (stereo unspecified),-6.9,3.8,10.8,2.4,-1.4
COc1ccc(CCNC(=O)c2cnc3ccc(C)cn3c2=O)cc1,-2.7,-0.2,8.8,-0.6,0.3
COC(=O)CCCCCn1c(-c2ccccc2)cn2c3c(=O)n(C)c(=O)n(C)c3nc12,-1.3,-0.4,11.4,-1.1,1.9
Cc1cc2c(s1)c1cnn(Cc3ccc(OC(F)F)cc3)c(=O)c1n2C,1.4,0.4,-2.5,0.1,0.0
Nc1nc(-c2ccccc2)c(-c2ccccc2)s1,1.2,0.5,-6.9,0.2,0.5
Cc1nn(-c2cccc(C(F)(F)F)c2)c(=O)c2ccccc12,-1.9,0.3,6.1,-0.2,-6.3
CC(C)C[C@H]1CN=C(Nc2ccccc2)N1CC1CCC(C(C)(C)C)CC1 (stereo partly specified),20.6,69.6*,20.9,0.0,2.7
O=C(Nc1ccccc1C(=O)O)c1ccc(NC(=O)C2CC2)cc1,10.9,1.4,-10.7,0.0,-5.5
COc1ccccc1NS(=O)(=O)c1ccc(NC(=O)c2ccncc2)cc1,37.7*,14.2,-23.2,0.9,-4.9
CC(C(=O)N1CCCCC1)N1C(=O)c2ccccc2C1=O (stereo unspecified),-3.7,0.7,-4.9,-0.8,-1.8
Cc1cc(C)nc(NS(=O)(=O)c2ccc(NC(=O)COc3ccccc3)cc2)n1,8.7,1.0,-17.5,-0.3,-7.2
CCCc1nn2c(=O)cc(COC(=O)CNC(=O)COc3ccc(C)cc3)nc2s1,-4.1,-0.3,-19.0,-0.3,-6.6
COCCn1c(SCC(=O)N2CCCC2)nnc1C(C)C,4.5,2.3,-10.0,0.4,1.8
SMILES,TRHR PAM,D1 agonist,D1 antag,TRHR ag,D1 PAM
N#Cc1cc(C(=O)c2cc(F)ccc2O)cn(-c2nccs2)c1=O,4.5,305.9*,6.5,183.2*,-6.9
O=C(NCCc1c[nH]c2ccccc12)/C(=C\c1cccnc1)NC(=O)c1cccs1,2.8,2.9,4.3,-0.1,1.9
CCOc1ccc(CN2CCN(CC(O)Cn3c4ccccc4c4ccccc43)CC2)cc1 (stereo unspecified),-0.2,16.2,-6.1,1.0,-1.8
O=C(O)C(Cc1ccccc1)n1cccc1 (stereo unspecified),-1.2,3.2,-41.9*,0.0,1.3
Cc1ccc(CNC(=O)c2cccc3c2C(=O)c2ccc(N4CCOCC4)cc2S3(=O)=O)cc1,3.1,48.6*,.,2.4,-2.6
Cc1ccc(NC(=O)Nc2cn(CC(C)C)c(=O)c3ccccc23)cc1N(C)C,8.2,1.8,-13.7,-1.1,-1.6
COc1ccc(-c2noc(CSc3nnc(C)n3-c3ccc(C)cc3)n2)cc1,-7.1,5.8,-4.3,-1.1,-0.2
COc1ccc(S(=O)(=O)NCC(c2ccco2)N2CCN(c3ccc(F)cc3)CC2)cc1C (stereo unspecified),-8.9,-0.2,.,-0.3,-4.5
N#Cc1cc2ccccc2nc1N,-2.7,1.6,10.6,1.1,0.6
S=C(NC1CCCC1)N1CCN(C/C=C/c2ccccc2)CC1,4.9,16.0,-35.6*,-1.3,-9.7
CCOC(=O)c1ccc(N=c2sc(C(=O)OC)cc(=O)n2CCCN2CCOCC2)cc1,0.1,3.5,-40.5*!,0.3,-8.7
Cc1ccc(C(=O)O)cc1NC(=S)NCCc1ccccc1,6.0,-0.7,8.1,0.9,7.0
COc1ccc(N2CCN(CCCNC(=O)c3ccc4nc(Cc5ccccc5)oc4c3)CC2)cc1,5.4,27.0,-24.3,-0.1,-3.2
CCOc1ccc(NC(=O)CN2CCN(c3ccc(Cl)cc3)CC2)cc1,-1.0,-0.6,6.3,-0.6,-0.7
O=C(O)c1c(-c2ccccc2)oc2ccc(OCc3c(F)cccc3Cl)cc12,13.4,36.2*,0.5,-0.8,0.8
CCCC1=Nc2cc(C(=O)NC3CCCCC3)ccc2Sc2ccc(C)cc21,-2.4,15.8,-14.4,0.2,-1.4
Cc1ccc(Nc2nnc(-c3ccc(C)c(S(=O)(=O)N4CCN(C)CC4)c3)c3ccccc23)cc1,-0.9,-2.2,-24.3,-0.3,-3.6
COc1ccc(S(=O)(=O)N(CCc2ccccc2)CC(=O)N2CCOCC2)cc1,1.4,0.6,-74.1*,-0.7,-4.4
O=CNCc1nc2ccccc2n1CCCc1ccccc1,-1.6,23.4,10.2,0.4,-2.6
O=C1CN(C(=O)COC(=O)c2cccs2)c2ccccc2N1,12.2,3.1,-30.3*,0.0,9.4
CC1(c2ccc(OC(F)F)cc2)NC(=O)N(/N=C/c2c(O)ccc3ccccc23)C1=O (stereo unspecified),-0.8,31.5*,28.7,4.0,-1.0
C=CCn1c(Oc2ccc(C=O)cc2OCC)nc2c1c(=O)n(C)c(=O)n2C,1.5,0.8,-61.3*,-0.2,-13.1
CC1CCN(CCOc2cc(Cl)ccc2Cl)CC1,23.5,3.8,-59.0*,-0.7,-4.2
Cc1ccc(NC(=O)CSc2nc3c(oc4ccccc43)c(=O)n2-c2ccc(F)cc2)c(C)c1,-1.9,1.9,-2.7,1.0,2.9
O=C(CC1N=C2c3ccccc3N=C(SCc3ccccc3Cl)N2C1=O)NC1CCCCC1 (stereo unspecified),-0.2,-0.2,3.6,-0.5,-0.8

# Screening results from PubChem BioAssay.
